# Assay outcomes from PubChem BioAssay.
# Hits are enriched below; roughly 11% of the tested compounds scored in any of these assays.
# USP28 inh: blocks human USP28 ubiquitin-rhodamine cleavage. AID 1645857. actives 3% (n = 47,000). Q96RU2. inhibition, % at 25 µM. purified USP28, Ub-rhodamine cleavage fluorescence, 30 min
# USP30 inh: human USP30 deubiquitinase inhibition | actives 5.3% (n = 47,000) | purified USP30, Ub-rhodamine cleavage fluorescence | inhibition, % at 25 µM | AID 1645860
# Target sequence (Q70CQ3 whole entry, looked up): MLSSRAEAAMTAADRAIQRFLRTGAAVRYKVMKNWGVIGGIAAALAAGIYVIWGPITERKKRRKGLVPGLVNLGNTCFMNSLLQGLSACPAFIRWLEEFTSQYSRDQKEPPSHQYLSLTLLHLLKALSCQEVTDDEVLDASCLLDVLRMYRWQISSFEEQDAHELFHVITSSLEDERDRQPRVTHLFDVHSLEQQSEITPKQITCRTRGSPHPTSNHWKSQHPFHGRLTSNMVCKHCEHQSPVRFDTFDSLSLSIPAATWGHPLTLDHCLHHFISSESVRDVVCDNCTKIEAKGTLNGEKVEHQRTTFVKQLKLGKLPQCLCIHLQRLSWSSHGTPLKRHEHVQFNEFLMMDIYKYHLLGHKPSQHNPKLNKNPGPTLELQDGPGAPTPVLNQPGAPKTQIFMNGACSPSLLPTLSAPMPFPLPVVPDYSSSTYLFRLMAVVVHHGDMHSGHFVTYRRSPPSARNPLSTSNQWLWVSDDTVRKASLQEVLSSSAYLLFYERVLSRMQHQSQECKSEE
# USP17 inh: inhibitors of human USP17 deubiquitinase; purified USP17, Ub-rhodamine cleavage fluorescence, 3 h; inhibition, % at 50 µM; actives 6.5% (n = 47,000); AID 1645855
# An asterisk follows results filed as active; i = inactive; . = no result shown. Cut-off read from the data, not from the text of the source: active = inhibition above about 30%; inactive = the rest.
SMILES,USP28 inh,USP30 inh,USP17 inh
COc1cc(NC(=O)Cn2cnc(S(=O)(=O)N3CCc4ccccc43)c2)cc(OC)c1,15,8,4
CC1=C(CO)C(=O)O[C@@H]([C@@H](C)[C@H]2CC[C@H]3[C@@H]4C[C@H]5O[C@]56[C@@H](O)C=CC(=O)[C@]6(C)[C@H]4CC[C@]23C)C1,44*,83*,72*
COc1ccc(NC(=O)C(C)n2nc(-c3ccccc3)c3cc(Cl)ccc32)cc1 (configuration not stated),-9,-52,0
Cc1ccc(NCc2cc3c(-c4ccc(F)cc4)nn(-c4ccccc4)c3[nH]c2=O)cc1C,-21,-100,7
CCOC(=O)c1nn(-c2ccc(F)cc2)c2c1CCCCC2,36*,13,12
O=C(Nc1cccc(-c2nc3cnccc3o2)c1)c1ccccc1F,.,.,44*
COc1cc(OC)cc(-n2c(=O)c3sccc3n(CC(=O)c3ccc(F)cc3)c2=O)c1,10,56*,20
Cc1ccc(-n2cc3c(N4CCCC(C(=O)NCC5CCCCC5)C4)ncnc3n2)cc1 (configuration not stated),10,39*,60*
C=C1CCC[C@]2(C)C[C@H]3OC(=O)C(CN(C)C[C@@H](O)c4cccc(O)c4)[C@H]3C[C@@H]12 (some centres not stated),-10,-53,-16
Cc1ccc(NC(=O)Nc2nnc(CC(=O)NCc3ccccc3)s2)c(Cl)c1,-17,-7,6
CC(=O)c1oc2nc3c(c(-c4ccc(Cl)cc4)c2c1N)CCc1ccccc1-3,9,-158,38*
CCn1c(=O)c(C(=O)Nc2ccc(Br)cc2)nc2ccccc21,-2,-10,34*
O=C(Cn1c(=O)c2c(ncn2C2CCCC2)n(Cc2ccccc2)c1=O)NCC1CCCO1 (configuration not stated),-12,-28,-4
O=C(C1CCCC1)N1CCN(c2cnn3c(C4CC4)nnc3c2)CC1,-8,-1,-9
Cc1noc(-c2ccc(SCC(=O)Nc3c(C)cccc3C)nc2)n1,-13,-31,-1
COc1ccc2[nH]c3c(c2c1)CCN1C(=O)N(c2ccccc2C(=O)NCc2ccccc2OC)C(=O)[C@]31C,11,14,.
O[C@H]1[C@H](O)[C@H](Oc2ccccc2)CC[C@H]1NCc1cccnc1,6,10,3
O=C(COc1nc2ccccc2nc1N1CCOCC1)N1CCc2ccccc21,-173,i,-126
CCCC1Cc2c(sc3nc(SCc4ccccc4Cl)nc(N)c23)CO1 (configuration not stated),-7,-2,40*
O=C(c1ccc(CNS(=O)(=O)c2ccc(Br)cc2)cc1)N1CCOCC1,20,28,28
COc1ccccc1OCC(=O)Nc1ccc2c(c1)CCC(=O)N2Cc1ccccc1,15,54*,14
O=C(CC1C(=O)N(C2CCCC2)c2nc3ccccc3n21)Nc1ccc2c(c1)OCCO2 (configuration not stated),0,-12,-3
COc1ccnc(N2CCC(C3CCCCCN3S(=O)(=O)c3ccccc3)CC2)n1 (configuration not stated),-4,1,0
CC(=O)NCC(=O)N1C[C@H](OCc2csc(C)n2)[C@H]2COC[C@H]21,8,22,2
CN(C)S(=O)(=O)c1ccc(C(=O)Oc2ccc(-c3ccc(C#N)cc3)cc2)cc1,3,31*,18
SMILES,USP28 inh,USP30 inh,USP17 inh
Cc1nc(C2CCN(S(C)(=O)=O)CC2)cc(N2C(=O)OCC2Cc2ccccc2)n1 (configuration not stated),-2,-11,-20
O=C(NCc1ccc2c(c1)OCO2)c1ccccc1NC(=O)c1c(F)cccc1F,-14,-7,-6
Cc1nc2ncc3c(=O)n(CCN4CCOCC4)ccc3n2n1,0,-3,-38
CC(Sc1nc2ccccc2[nH]1)C(=O)Nc1ccc2c(c1)OCCO2 (configuration not stated),28,-33,-35
O=c1c2nnn(Cc3cccc(Cl)c3)c2ncn1Cc1nc(-c2ccc(F)cc2)no1,-1,6,-3
CCOc1ccc2ccccc2c1C(=O)N1CC(=O)Nc2ccc(C)cc2C1c1ccc(F)cc1 (configuration not stated),17,43*,9
COc1cccc(NC(=O)Cn2c(C(F)(F)F)nc3ccccc32)c1,.,.,-9
O=C(CSc1nncc2ccccc12)Nc1ccc(F)cc1F,5,-1,-3
O=C(Cc1ccc(F)cc1)N1CCCCC1c1nncn1CC1CC1 (configuration not stated),-13,-6,4
CCCCN1CC(c2nc3ccccc3n2CCOc2ccccc2OC)CC1=O (configuration not stated),10,16,0
COc1ccc(C(C)C)cc1S(=O)(=O)Nc1cccc(C)n1,8,29,6
Cc1cc(N2CCN(c3ncccn3)CC2)nc2ccc(NC(=O)c3ccncc3)cc12,-2,-3,71*
O=C(CCc1ccccc1)Nc1nnc(C(F)(F)F)s1,-4,-4,16
Clc1ccc(OCc2nc(-c3ccn4cnnc4c3)no2)cc1,45*,-99,14
Cc1cc(C)c2c(N)c(C(=O)Nc3ccccc3Br)sc2n1,.,.,77*
Cc1ccc(-n2nnc(C(=O)NC(C)C)c2C2CC2)cc1,0,-8,0
O=C(NC1CCCCCC1)c1cnn(-c2ccccc2)c1C1CC1,5,-6,-3
Cc1nc2ccccc2n(CC(=O)Nc2ccc(F)cc2F)c1=O,-10,-13,-3
O=C(Nc1ccccc1)c1c(-c2ccc(Cl)cc2)c2c3n(c(-c4ccc(F)cc4)cn13)CCCC2,0,-85,-18
O=C(Nc1cnn(-c2ncncc2N2CCCC2)c1)c1ccc(F)cc1,-7,-20,-26
COc1cccc(Cn2cccc(-c3nc(C)no3)c2=O)c1,.,.,1
Cc1cc(C)c2c(-n3cccc3)c(C(=O)NCCc3ccc(S(N)(=O)=O)cc3)sc2n1,80*,-15,3
O=C(CSc1ncnc2c1oc1ccccc12)NC1CCCCC1,11,33*,11
CCCCSc1nc(N)c2c3c(sc2n1)COC(CCC)C3 (configuration not stated),3,-1,-3
C[C@@]12c3ccc4c(c3C(=O)c3occ(c31)C(O)C[C@H]2O)CCC4=O (some centres not stated),-6,-104,57*
SMILES,USP28 inh,USP30 inh,USP17 inh
O=C(CSc1nc2ccncc2[nH]1)Nc1ccc(Br)cc1F,0,19,61*
COc1cccc(CNC(=O)CCC(=O)N2CCSc3ccccc32)c1,-6,2,-1
COc1cc(OC)c2c(c1)C(=O)C1=C(COC(C)(O)C1)C2=O (configuration not stated),37*,-16,82*
COc1ccc(NC(=O)NC(COC(=O)Nc2ccc(OC)cc2)c2ccccc2)cc1 (configuration not stated),33*,95*,60*
C[C@@H](C(=O)NCc1ccc(F)cc1)N1C(=O)N2CCc3c([nH]c4ccccc34)[C@@]2(C)C1=O,36*,46*,59*
O=C(Nc1ccncc1)c1nn(-c2ccc(F)cc2)c2c1CCCCC2,20,9,-11
Cc1ccc(CNC(=O)c2cc3c(=O)n(Cc4cccnc4)ccc3nc2C)o1,-4,-25,6
CN(C)C(=O)CCC1CCCN(c2cc(NC3CC3)ncn2)C1 (configuration not stated),-2,-5,-9
C/C=C(\C)c1cc(OC)c(C)c(=O)o1,-3,-5,-1
Cc1ccc(Cl)cc1NC(=O)c1cccc(-n2cnnn2)c1,-13,8,-2
